High-throughput results deposited in PubChem BioAssay by The Scripps Research Institute Molecular Screening Center.
TEAD-YAP block = TEAD-YAP interaction inhibition, primary screen, TEAD-YAP interaction inhibitor project, luminescence, HEK-TIYL cells | inhibition, % at 9.12 µM | 640,000 compounds, 1.4% hits | TEAD-Gal4/YAP UAS-luciferase luminescence; in the data active = inhibition above about 32%;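 note: 0% = median of test compound wells and 100% = reference inhibitor wells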
GPR151 activ = activators of human GPR151, primary screen, cell-based, PathHunter beta-arrestin, luminescence; G-protein coupled receptor 151 (Homo sapiens), Q8TDV0; PathHunter beta-arrestin GPR151 cells; activation, % at 11.2 µM; 650,000 compounds, 1% hits; in the data active = activation above about 4.9%;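 note: 0% = median of compound wells and 100% = cells with positive control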
FBW7 activator = FBW7 E3 ligase activators, primary screen, biochemical, AlphaScreen, human. F-box/WD repeat-containing protein 7 (Homo sapiens), Q969H0. AlphaScreen FBW7–phospho-cyclin E peptide binding, activator screen. normalized activity (activation), % at 26.1 µM. 650,000 compounds, 0.13% hits. AID 1259310, 2017; in the data active = normalized activity above about 1.9%;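 note: purified mutant Fbw7 with reduced substrate affinity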
MITF inh = MITF inhibitors, primary screen, biochemical, AlphaScreen, human; Microphthalmia-associated transcription factor (Homo sapiens), O75030; AlphaScreen MITF homodimerization, bead proximity signal; inhibition, % at 2.6 µM; 650,000 compounds, 0.91% hits; in the data active = inhibition above about 50%;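 note: 0% = vehicle wells with protein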
MITF inh conf = MITF inhibitors, retest of hits, confirmation, biochemical, AlphaScreen, triplicate | shares compounds with MITF inh | 4,700 compounds, 16% hits | AID 1259372, 2018 | inhibition, % at 2.6 µM | AlphaScreen MITF homodimerization, biotin/His-MITF beads;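 active = inhibition above a cutoff derived from the DMSO control wells, cut at about 28% in these data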;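 note: 0% = MITF dimer wells with DMSO only; inhibitors lower the bead chemiluminescence by keeping MITF from dimerizing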
AlphaScreen DR = AlphaScreen optical interference compounds, dose response, counter-screen, biochemical, HTS; shares compounds with MITF inh; AlphaScreen optical interference counterscreen, cell-free; IC50, µM; 480 compounds, 6% hits; call rule not given here
AS interf ctr = AlphaScreen optical interference compounds, counter-screen for MITF inhibitor project, biochemical, triplicate | 4,700 compounds, 7.6% hits | shares compounds with MITF inh | inhibition, % at 2.6 µM | AID 1259376, 2018 | LysRS AlphaScreen counterscreen, signal interference;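 active = inhibition above a cutoff derived from the DMSO control wells, cut at about 30% in these data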
GPR151 confirm = GPR151 activators, triplicate retest, confirmation, cell-based, PathHunter beta-arrestin, luminescence. shares compounds with GPR151 activ. GPR151 PathHunter beta-arrestin cells, 90 min; % of EA-reagent control over plate median. activation, % at 11.2 µM. 6,700 tested, under 10 active;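 active = mean percent activation across replicates above the confirmation screen cutoff of 4.91%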
GPR119 counter = GPR119 activators in beta-arrestin cells, counter-screen for GPR151 activator project, cell-based, PathHunter beta-arrestin, luminescence, triplicate; shares compounds with GPR151 activ; 90 min; 0 = compound-well median, 100 = enzyme-acceptor control; activation, % at 11.2 µM; 6,700 compounds, 0.3% hits; AID 1508611, 2020;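 active = mean percent activation in the counterscreen above 29.09%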;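 note: counterscreen on off-target GPR119 to flag nonselective hits from the GPR151 activator screen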
Target sequence (Q8TDV5 whole entry, looked up): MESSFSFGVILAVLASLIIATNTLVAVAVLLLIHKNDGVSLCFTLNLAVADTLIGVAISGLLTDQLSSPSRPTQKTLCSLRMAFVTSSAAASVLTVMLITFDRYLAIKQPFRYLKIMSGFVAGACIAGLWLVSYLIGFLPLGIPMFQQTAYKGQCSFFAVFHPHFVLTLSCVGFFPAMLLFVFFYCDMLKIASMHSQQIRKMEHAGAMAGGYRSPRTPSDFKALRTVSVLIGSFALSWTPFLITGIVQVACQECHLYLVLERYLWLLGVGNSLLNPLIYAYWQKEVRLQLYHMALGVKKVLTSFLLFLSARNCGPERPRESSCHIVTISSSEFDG
Active calls of the source: *; . = not tested or not shown. A selection: hits, their analogues and other compounds. The true share with any hit is near 3.5%.

SMILES	TEAD-YAP block	GPR151 activ	FBW7 activator	MITF inh	MITF inh conf	AS interf ctr	GPR151 confirm	GPR119 counter	others
O=C(COc1ccccc1)Nc1scc(-c2ccccc2)c1C(=O)NCc1ccco1	-3.1	2.5	0.0	0.2	.	.	.	.
O=C(c1ccncc1)N1CCN(Cc2cccnc2)CC1	7.2	9.0*	0.0	67.6*	-17.9	-4.8	0.1	15.0
CCn1ccnc1CN1CCN(Cc2cccc(OC)c2)C(CCO)C1 (centres undefined)	-9.1	17.6*	0.2	52.9*	28.4*	16.2	-0.1	1.8	AlphaScreen DR=>6.48
Cc1ccc(C2/C(=C(/O)c3ccc(S(=O)(=O)N(C)C)cc3)C(=O)C(=O)N2Cc2cccnc2)o1 (centres undefined)	6.6	0.8	0.1	13.5	.	.	.	.
COc1cc(CN2CCN(Cc3ccc(Br)cc3)CC2)cc(OC)c1	-4.6	6.1*	0.2	81.6*	10.7	5.7	-1.3	-9.5
COc1cc([N+](=O)[O-])c2nccnc2c1	1.1	1.8	-0.7	-0.4	.	.	.	.
COc1cc(OC)c(OC)cc1CN1CCC(N2CCCCC2)CC1	-7.2	6.1*	-0.2	59.8*	20.2	16.5	0.1	9.8
C=CCc1ccc(OC)c(OCc2ccccc2)c1	2.9	-0.7	0.3	21.6	.	.	.	.
COCCN(C(C)=O)C1CCN(CCc2ccc(OC)cc2)CC1	-2.5	3.7	-0.2	0.4	.	.	.	.
Nc1o[nH]c(=O)c1N=Nc1cccc(F)c1	-4.4	-0.8	-0.5	9.9	.	.	.	.
Fc1ccc2[nH]c3nc(SCC4CCCO4)nnc3c2c1 (centres undefined)	-41.5	-0.1	-0.1	11.6	.	.	.	.
Cc1ccccc1NC(=O)CCCN1C(=O)c2cccc3cccc(c23)C1=O	-1.9	-0.2	0.0	9.5	.	.	.	.
Cc1cc(O)c2c(c1)Cc1cccc(O)c1C2=O	2.0	5.4*	-0.3	115.8*	115.4*	-25.4	0.6	-7.3	AlphaScreen DR=>6.48
O=C(CN1CCC(N2CCCCC2)CC1)Nc1ccccc1O	2.3	5.7*	0.2	52.2*	7.6	2.9	-0.5	-2.2
COc1ccc(CN2CCN(Cc3cc(OC)cc(OC)c3)CC2)cc1	-0.7	17.3*	-0.1	77.1*	-5.5	1.2	-0.6	-13.5
Cc1ccccc1NC(=O)CC(C)S(=O)(=O)c1cc2c(cc1C)NC(=O)CO2 (centres undefined)	-6.8	1.8	-0.2	8.2	.	.	.	.
Cc1ccc(OCCCN2CCN(C)CC2)c([N+](=O)[O-])c1	10.7	5.2*	-0.2	75.5*	-6.9	-3.5	-0.3	-6.1
CCN1CCN(CC#CCOc2ccccc2OC)CC1	7.5	9.7*	0.1	82.1*	8.0	13.4	-0.6	-10.3
CCN1CCN(CCOc2ccc(Cl)c(C)c2C)CC1	-0.3	7.7*	0.0	75.0*	12.6	10.5	1.2	0.6
COc1ccc(-c2cc(=O)c3c(O)cc(OC)cc3o2)cc1	-59.7	-5.7	0.2	23.7	.	.	.	.
COc1ccc(OC)c(C2CNC(=O)C2)c1 (centres undefined)	2.0	-0.1	0.1	0.5	.	.	.	.
Clc1cccc(CN2CCOCC2)c1Cl	2.2	9.9*	0.4	60.0*	-6.2	-8.0	-0.1	5.9
O=C(Cc1ccccc1)NCC(=O)OCc1ccc(Cl)cc1	-19.7	0.5	0.3	-3.6	.	.	.	.
CCc1cc(OCCN2CCN(CC)CC2)ccc1Cl	-1.0	7.0*	-0.1	70.0*	7.9	17.3	-0.5	-9.0
C=CCNCCOCCOc1ccc(OCC)cc1	14.6	6.0*	1.6	51.4*	48.9*	7.4	0.7	0.6	AlphaScreen DR=>6.48
